# Laboratory results: PubChem BioAssay (NCI)
# About 79,000 compounds went through this panel and 15% of them were active in at least one assay; those are over-represented in the sample as a whole. Unmarked numbers belong to inactive results. Calls of active or inactive are those of the source. Rule as the data show it: active = growth inhibition above about 70%; inactive = the rest.
# Columns and labels:
# [1] = NCI Yeast Anticancer Drug Screen. Data for the rad52 strain (AID 147);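 also: 0% = growth of vehicle-treated control cultures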; conditions: S. cerevisiae rad52 mutant growth inhibition, hits give high values
# Outline: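 Genetically altered yeast (DNA damage repair defect) treated with compound; inhibition calculated relative to vehicle.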
# [2] = NCI Yeast Anticancer Drug Screen. Data for the wt1 strain (AID 149);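 also: 0% = growth of vehicle-treated wt1 cultures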; conditions: S. cerevisiae wt1 strain (SPY 50644) growth inhibition, hits give high values
# Outline: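 Using yeast strain wt1, compound-induced growth inhibition was determined against vehicle-treated cultures.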
# [3] = NCI Yeast Anticancer Drug Screen. Data for the rad50EPP+ strain (AID 151);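 also: 0% = growth of vehicle-treated control cultures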; conditions: S. cerevisiae rad50 mutant strain, hits give high values
# Outline: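 Strain rad50EPP+; compound exposure; % growth inhibition vs vehicle.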
# [4] = NCI Yeast Anticancer Drug Screen. Data for the rad50 strain (AID 155);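 also: 0% = growth of vehicle-only cultures of the same strain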; conditions: S. cerevisiae rad50 strain growth inhibition, hits give high values
# Outline: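 Relative growth inhibition (compound vs vehicle) was measured in yeast with a defined repair-gene alteration.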
# [5] = NCI Yeast Anticancer Drug Screen. Data for the mec2-1 strain (AID 157); conditions: S. cerevisiae mec2-1 strain, hits give high values
# Outline: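 Cells of the genetically defined mec2-1 yeast strain are incubated with test compound. Inhibition of growth is calculated against vehicle-treated controls.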
# [6] = NCI Yeast Anticancer Drug Screen. Data for the rad14 strain (AID 159);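 also: 0% = growth of vehicle-treated control cultures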; conditions: S. cerevisiae rad14 strain growth inhibition, hits give high values
# Outline: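 Screen for anticancer potential: a yeast strain altered in DNA damage repair is grown with compound, and reduced growth is quantified against vehicle controls.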
# [7] = NCI Yeast Anticancer Drug Screen. Data for the sgs1 mgt1 strain (AID 161);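 also: 0% = growth of cultures given vehicle only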; conditions: S. cerevisiae sgs1 mgt1 strain, hits give high values
# Outline: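 Test agents were incubated with a DNA-repair-mutant yeast strain. Growth was then read and compared against vehicle-treated controls.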
# [8] = NCI Yeast Anticancer Drug Screen. Data for the CLN2oe strain (AID 163);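 also: 0% = growth of vehicle-only control cultures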; conditions: S. cerevisiae CLN2oe strain, hits give high values
# Outline: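 Strain altered in cell-cycle control, incubated with compound; growth compared to solvent-treated controls.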
# [9] = NCI Yeast Anticancer Drug Screen. Data for the cln2 rad14 strain (AID 165);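 also: 0% = growth equal to vehicle treated cultures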; conditions: S. cerevisiae cln2 rad14 strain, hits give high values
# Outline: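 The screen exposed genetically defined yeast (cln2 rad14) to test compounds and scored growth inhibition relative to vehicle-treated controls.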
# [10] = NCI Yeast Anticancer Drug Screen. Data for the bub3 strain (AID 167); conditions: S. cerevisiae bub3 mutant strain, hits give high values
# Outline: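 Screening used yeast with an engineered genetic alteration affecting cell cycle control. Compound-exposed cultures were compared with vehicle cultures, and reduced growth was taken as inhibition.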
# [11] = NCI Yeast Anticancer Drug Screen. Data for the wt2 strain (AID 169);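 also: 0% = growth of vehicle-treated yeast cultures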; conditions: S. cerevisiae wt2 strain growth inhibition, hits give high values
# Outline: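 Steps: yeast strain treated with compound; growth recorded; inhibition calculated relative to cultures given vehicle alone.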
# [12] = NCI Yeast Anticancer Drug Screen. Data for the sgs1 strain (AID 173);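 also: 0% = growth of vehicle-only control cultures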; conditions: S. cerevisiae sgs1 mutant, hits give high values
# Outline: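 Inhibition of yeast growth served as the measure. The mutant strain was treated with each compound, and growth was normalised to cultures receiving vehicle alone.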
# [13] = NCI Yeast Anticancer Drug Screen. Data for the mlh1 rad18 strain (AID 175); conditions: S. cerevisiae mlh1 rad18 strain growth inhibition, hits give high values
# Outline: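 Compound-treated yeast growth, normalised to vehicle controls. Strain bears defined DNA repair mutations.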
# [14] = NCI Yeast Anticancer Drug Screen. Data for the rad18 strain (AID 177); conditions: S. cerevisiae rad18 mutant growth inhibition, hits give high values
# Outline: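 Inhibition values reflect reduced yeast growth compared with vehicle-treated controls, using a strain engineered with a DNA damage repair defect.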
# [15] = at 5.0 µM (retest, dose inferred, filed as 0.5)
# [16] = at 50.0 µM (retest, dose inferred, filed as 5.0)
compound,measurement,setting,value
O=S1(=O)c2ccccc2N=C(c2ccccc2Cl)CC1c1ccc(F)cc1 (stereo unspecified),growth inhibition,[1]; at 1.2 µM,21%
same,growth inhibition,[1]; at 3.7 µM,24%
same,growth inhibition,[1]; at 11.0 µM,28%
same,growth inhibition,[1]; at 33.0 µM,35%
same,growth inhibition,[1]; at 100.0 µM,34%
same,growth inhibition,[2]; at 1.2 µM,0%
same,growth inhibition,[2]; at 3.7 µM,-4%
same,growth inhibition,[2]; at 11.0 µM,25%
same,growth inhibition,[2]; at 33.0 µM,36%
same,growth inhibition,[2]; at 100.0 µM,8%
same,growth inhibition,[3]; at 1.2 µM,-23%
same,growth inhibition,[3]; at 3.7 µM,-22%
same,growth inhibition,[3]; at 11.0 µM,0%
same,growth inhibition,[3]; at 33.0 µM,15%
same,growth inhibition,[3]; at 100.0 µM,24%
same,growth inhibition,[4]; at 1.2 µM,-39%
same,growth inhibition,[4]; at 3.7 µM,-34%
same,growth inhibition,[4]; [15],-7%
same,growth inhibition,[4]; at 11.0 µM,-18%
same,growth inhibition,[4]; at 33.0 µM,17%
same,growth inhibition,[4]; [16],29%
same,growth inhibition,[4]; at 50.0 µM,18.3%
same,growth inhibition,[4]; at 100.0 µM,13%
same,growth inhibition,[5]; at 1.2 µM,-52%
same,growth inhibition,[5]; at 3.7 µM,-27%
same,growth inhibition,[5]; [15],-22%
same,growth inhibition,[5]; at 11.0 µM,-29%
same,growth inhibition,[5]; at 33.0 µM,0%
same,growth inhibition,[5]; [16],-10%
same,growth inhibition,[5]; at 50.0 µM,-10.2%
same,growth inhibition,[5]; at 100.0 µM,-27%
same,growth inhibition,[6]; at 1.2 µM,-32%
same,growth inhibition,[6]; at 3.7 µM,-47%
same,growth inhibition,[6]; at 11.0 µM,-25%
same,growth inhibition,[6]; at 33.0 µM,-3%
same,growth inhibition,[6]; at 100.0 µM,-6%
same,growth inhibition,[7]; [15],-5%
same,growth inhibition,[7]; [16],-8%
same,growth inhibition,[7]; at 50.0 µM,61%
same,growth inhibition,[8]; at 1.2 µM,-9%
same,growth inhibition,[8]; at 3.7 µM,-8%
same,growth inhibition,[8]; at 11.0 µM,-10%
same,growth inhibition,[8]; at 33.0 µM,-1%
same,growth inhibition,[8]; at 100.0 µM,-13%
same,growth inhibition,[9]; [15],17%
same,growth inhibition,[9]; [16],16%
same,growth inhibition,[9]; at 50.0 µM,31.5%
same,growth inhibition,[10]; at 1.2 µM,-4%
same,growth inhibition,[10]; at 3.7 µM,-16%
same,growth inhibition,[10]; [15],-20%
same,growth inhibition,[10]; at 11.0 µM,-5%
same,growth inhibition,[10]; at 33.0 µM,-2%
same,growth inhibition,[10]; [16],56%
same,growth inhibition,[10]; at 50.0 µM,3.25%
same,growth inhibition,[10]; at 100.0 µM,13%
same,growth inhibition,[11]; at 1.2 µM,-6%
same,growth inhibition,[11]; at 3.7 µM,-8%
same,growth inhibition,[11]; at 11.0 µM,-20%
same,growth inhibition,[11]; at 33.0 µM,7%
same,growth inhibition,[11]; at 100.0 µM,25%
same,growth inhibition,[12]; at 1.2 µM,-7%
same,growth inhibition,[12]; at 3.7 µM,8%
same,growth inhibition,[12]; at 11.0 µM,-15%
same,growth inhibition,[12]; at 33.0 µM,17%
same,growth inhibition,[12]; at 100.0 µM,33%
same,growth inhibition,[13]; [15],-26%
same,growth inhibition,[13]; [16],81% (active)
same,growth inhibition,[13]; at 50.0 µM,72.5% (active)
same,growth inhibition,[14]; at 1.2 µM,-3%
same,growth inhibition,[14]; at 3.7 µM,2%
same,growth inhibition,[14]; at 11.0 µM,18%
same,growth inhibition,[14]; at 33.0 µM,36%
same,growth inhibition,[14]; at 100.0 µM,22%
CCCCCCCCCCCCCCCCNC(=O)/C(=C\c1ccc(Cl)c(Cl)c1)NC(=O)c1ccccc1,growth inhibition,[1]; at 1.2 µM,21%
same,growth inhibition,[1]; at 3.7 µM,8%
same,growth inhibition,[1]; at 11.0 µM,18%
same,growth inhibition,[1]; at 33.0 µM,11%
same,growth inhibition,[1]; at 100.0 µM,77% (active)
same,growth inhibition,[2]; at 1.2 µM,-41%
same,growth inhibition,[2]; at 3.7 µM,-2%
same,growth inhibition,[2]; at 11.0 µM,-4%
same,growth inhibition,[2]; at 33.0 µM,-6%
same,growth inhibition,[2]; at 100.0 µM,9%
same,growth inhibition,[3]; at 1.2 µM,2%
same,growth inhibition,[3]; at 3.7 µM,6%
same,growth inhibition,[3]; at 11.0 µM,6%
same,growth inhibition,[3]; at 33.0 µM,34%
same,growth inhibition,[3]; at 100.0 µM,74% (active)
same,growth inhibition,[4]; at 1.2 µM,-2%
same,growth inhibition,[4]; at 3.7 µM,0%
same,growth inhibition,[4]; [15],14%
same,growth inhibition,[4]; at 11.0 µM,-2%
same,growth inhibition,[4]; at 33.0 µM,-4%
same,growth inhibition,[4]; [16],75% (active)
same,growth inhibition,[4]; at 50.0 µM,93.2% (active)
same,growth inhibition,[4]; at 100.0 µM,49%
same,growth inhibition,[5]; at 1.2 µM,11%
same,growth inhibition,[5]; at 3.7 µM,-5%
same,growth inhibition,[5]; [15],8%
same,growth inhibition,[5]; at 11.0 µM,-7%
same,growth inhibition,[5]; at 33.0 µM,-2%
same,growth inhibition,[5]; [16],29%
same,growth inhibition,[5]; at 50.0 µM,94.2% (active)
same,growth inhibition,[5]; at 100.0 µM,33%
same,growth inhibition,[6]; at 1.2 µM,-1%
same,growth inhibition,[6]; at 3.7 µM,0%
same,growth inhibition,[6]; at 11.0 µM,-4%
same,growth inhibition,[6]; at 33.0 µM,4%
same,growth inhibition,[6]; at 100.0 µM,43%
same,growth inhibition,[7]; [15],-5%
same,growth inhibition,[7]; [16],13%
same,growth inhibition,[7]; at 50.0 µM,55%
same,growth inhibition,[8]; at 1.2 µM,-11%
same,growth inhibition,[8]; at 3.7 µM,-7%
same,growth inhibition,[8]; at 11.0 µM,-6%
same,growth inhibition,[8]; at 33.0 µM,-13%
same,growth inhibition,[8]; at 100.0 µM,52%
same,growth inhibition,[9]; [15],46%
same,growth inhibition,[9]; [16],-10%
same,growth inhibition,[9]; at 50.0 µM,59.2%
same,growth inhibition,[10]; at 1.2 µM,-3%
same,growth inhibition,[10]; at 3.7 µM,-4%
same,growth inhibition,[10]; [15],3%
same,growth inhibition,[10]; at 11.0 µM,-6%
same,growth inhibition,[10]; at 33.0 µM,-7%
same,growth inhibition,[10]; [16],43%
same,growth inhibition,[10]; at 50.0 µM,88.8% (active)
same,growth inhibition,[10]; at 100.0 µM,87% (active)
same,growth inhibition,[11]; at 1.2 µM,0%
same,growth inhibition,[11]; at 3.7 µM,1%
same,growth inhibition,[11]; at 11.0 µM,0%
same,growth inhibition,[11]; at 33.0 µM,5%
same,growth inhibition,[11]; at 100.0 µM,69%
same,growth inhibition,[12]; at 1.2 µM,2%
same,growth inhibition,[12]; at 3.7 µM,5%
same,growth inhibition,[12]; at 11.0 µM,5%
same,growth inhibition,[12]; at 33.0 µM,14%
same,growth inhibition,[12]; at 100.0 µM,49%
same,growth inhibition,[13]; [15],10%
same,growth inhibition,[13]; [16],31%
same,growth inhibition,[13]; at 50.0 µM,89.2% (active)
same,growth inhibition,[14]; at 1.2 µM,7%
same,growth inhibition,[14]; at 3.7 µM,7%
same,growth inhibition,[14]; at 11.0 µM,26%
same,growth inhibition,[14]; at 33.0 µM,24%
same,growth inhibition,[14]; at 100.0 µM,67%
CN[C@@H]1C[C@H]2O[C@@](C)([C@@H]1OC)n1c3ccccc3c3c4c(c5c6ccccc6n2c5c31)C(=O)N[C@@H]4O,growth inhibition,[1]; at 1.2 µM,11%
same,growth inhibition,[1]; at 3.7 µM,35%
same,growth inhibition,[1]; at 11.0 µM,22%
same,growth inhibition,[1]; at 33.0 µM,24%
same,growth inhibition,[1]; at 100.0 µM,38%
same,growth inhibition,[2]; at 1.2 µM,-24%
same,growth inhibition,[2]; at 3.7 µM,16%
same,growth inhibition,[2]; at 11.0 µM,15%
same,growth inhibition,[2]; at 33.0 µM,7%
same,growth inhibition,[2]; at 100.0 µM,8%
same,growth inhibition,[3]; at 1.2 µM,-23%
same,growth inhibition,[3]; at 3.7 µM,-18%
same,growth inhibition,[3]; at 11.0 µM,-9%
same,growth inhibition,[3]; at 33.0 µM,-11%
same,growth inhibition,[3]; at 100.0 µM,21%
same,growth inhibition,[4]; at 1.2 µM,-34%
same,growth inhibition,[4]; at 3.7 µM,-41%
same,growth inhibition,[4]; [15],-17%
same,growth inhibition,[4]; at 11.0 µM,-23%
same,growth inhibition,[4]; at 33.0 µM,-33%
same,growth inhibition,[4]; [16],6%
same,growth inhibition,[4]; at 50.0 µM,50.4%
same,growth inhibition,[4]; at 100.0 µM,2%
same,growth inhibition,[5]; at 1.2 µM,-53%
same,growth inhibition,[5]; at 3.7 µM,-44%
same,growth inhibition,[5]; [15],-9%
same,growth inhibition,[5]; at 11.0 µM,-36%
same,growth inhibition,[5]; at 33.0 µM,-9%
same,growth inhibition,[5]; [16],30%
same,growth inhibition,[5]; at 50.0 µM,35%
